Our source for the enrichment ratio values is a collection of fitness landscapes (doi:10.1126/science.1257360).

The full ranking holds about 140,000 sequences; the median of “enrichment ratio after two sorts for PhoP signalling” is about 0, and the highest 2% start at about 11. The list comes from a sample in which the highest values are over-represented; it also holds similar and randomly drawn sequences.

To fix the notation:
B1: PhoQ; a variant is named by its letters at X, in order, P23837 (parent)
chain: MKKLLRLFFPLSLRVRFLLATAAVVLVLSLAYGMVALIGYSVSFDKTTFRLLRGESNLFYTLAKWENNKLHVELPENIDKQSPTMTLIYDENGQLLWAQRDVPWLMKMIQPDWLKSNGFHEIEADVNDTSLLLSGDHSIQQQLQEVREDDDDAEMTHSVAVNVYPATSRMPKLTIVVVDTIPVELKSSYMVWSWFIYVLSANLLLVIPLLWVAAWWSLRPIEALAKEVRELEEHNRELLNPATTRELTSLVRNLNRLLKSERERYDKYRTTLTDLTHSLKTPLXXLQXXLRSLRSEKMSVSDAEPVMLEQISRISQQIGYYLHRASMRGGTLLSRELHPVAPLLDNLTSALNKVYQRKGVNISLDISPEISFVGEQNDFVEVMGNVLDNACKYCLEFVEISARQTDEHLYIVVEDDGPGIPLSKREVIFDRGQRVDTLRPGQGVGLAVAREITEQYEGKIVAGESMLGGARMEVIFGRQHSAPKDE

In the assay the parent is B1. As to the kind of experiment: enrichment ratio after two sorts for PhoP signalling (ratio (wild type AVST 3.29)); higher = more functional. The following applies: with PhoP (E. coli).
MKML: the enrichment ratio was at most 0.25. Consider SWHC, for which the enrichment ratio is at most 0.25. For WHRD, the enrichment ratio was at most 0.25. The same measure for PISS: at most 0.25; for LFSF: at most 0.25; for RFYN: at most 0.25. As for DIQW, the enrichment ratio was at most 0.25. The value for IIYH was at most 0.25.

For MTML, the enrichment ratio worked out at 4.85. The same measure for MIML: 14. With MMML, the enrichment ratio was at most 0.25. The same measure for MCML: 17.5. The value for MIRL was at most 0.25; that for MIWL was 3.25. The value for KEPP was at most 0.25. In the case of HSFC, the enrichment ratio was at most 0.25. The same measure for TLKM: at most 0.25; for CNFF: at most 0.25. The value for QNDV was at most 0.25; that for HFMM was at most 0.25; that for MGCK was 3.89.

With MGAM, the enrichment ratio was determined as 14.1. MGTS: the enrichment ratio was at most 0.25. On to MGTM, for which the enrichment ratio worked out at 13.6. On to MGTC, for which the enrichment ratio turned out to be 0.695. As for MGTI, the enrichment ratio came to 12.5. For the variant MGTA, the enrichment ratio is at most 0.25.

With MGTH, the enrichment ratio was at most 0.25. MGMM: the enrichment ratio amounted to 37.6. MFMM: the enrichment ratio was at most 0.25.

Regarding MGDH, the enrichment ratio was at most 0.25. The same measure for HMRE: at most 0.25; for WQTY: at most 0.25; for YKIG: at most 0.25.

In the case of VGNS, the enrichment ratio is at most 0.25.

Take HWDL: the enrichment ratio was at most 0.25. Consider SSRL, for which the enrichment ratio is at most 0.25.

Turning to YEQT, the enrichment ratio was at most 0.25. As to LCHM, the enrichment ratio is at most 0.25.

With MVGN, the enrichment ratio came out at 10.6. With IKTK, the enrichment ratio is at most 0.25.

For MGGM, the enrichment ratio amounted to 9.49. For MGWM, the enrichment ratio worked out at 21. Take MGDM: the enrichment ratio was at most 0.25.

On to SSTF, for which the enrichment ratio was determined as 7.3. The value for SATF was 11.2; that for LNTF was at most 0.25. For SLTF, the enrichment ratio is 12.2. Turning to KATF, the enrichment ratio was at most 0.25. Consider LLTF, for which the enrichment ratio was at most 0.25. Turning to SITF, the enrichment ratio was 11.8. Consider NATF, for which the enrichment ratio is at most 0.25.

Consider SNTF, for which the enrichment ratio amounted to 12.1. The same measure for KYTF: at most 0.25. The value for WLTF was at most 0.25; that for SRTF was at most 0.25; that for LNWL was at most 0.25. On to ERPG, for which the enrichment ratio was at most 0.25. As for NYCA, the enrichment ratio is at most 0.25. IDCL: the enrichment ratio was at most 0.25. VING: the enrichment ratio is at most 0.25. Regarding WSTV, the enrichment ratio is at most 0.25. TVQL: the enrichment ratio was determined as 16.7. Consider SPQL, for which the enrichment ratio was at most 0.25. As for LAQL, the enrichment ratio was at most 0.25. The same measure for MMQL: at most 0.25. The value for NVQL was at most 0.25; that for TSQL was 14.

In the case of HAQL, the enrichment ratio was at most 0.25. The value for NMQL was at most 0.25; that for KSQL was at most 0.25; that for TQQL was 11.6. The value for TMQL was 12.8.

Take DWQL: the enrichment ratio was at most 0.25. NGLW: the enrichment ratio is at most 0.25. Consider YAWN, for which the enrichment ratio is at most 0.25. For the variant QRCA, the enrichment ratio is at most 0.25. For the variant FANK, the enrichment ratio is at most 0.25. Turning to PWMR, the enrichment ratio was at most 0.25.

YMPP: the enrichment ratio is at most 0.25. For PLMP, the enrichment ratio is at most 0.25. Consider FLRE, for which the enrichment ratio was at most 0.25. The same measure for MFVW: at most 0.25. The same measure for LQNW: at most 0.25; for LNQL: at most 0.25. As to YAQL, the enrichment ratio was at most 0.25.

Consider TKQL, for which the enrichment ratio amounted to 23.2. On to NAQL, for which the enrichment ratio is at most 0.25. The same measure for MNQL: at most 0.25. The same measure for KAQL: 1.07; for TNQL: 12.7. On to TLQL, for which the enrichment ratio is 13. The value for KLQL was at most 0.25; that for WFHV was at most 0.25. The value for AFMF was at most 0.25; that for WQHR was at most 0.25; that for AKRK was at most 0.25.

Turning to KMEC, the enrichment ratio was at most 0.25. The same measure for NEEC: at most 0.25; for KMEI: at most 0.25. The same measure for NEEV: at most 0.25. TMEV: the enrichment ratio worked out at 25. The value for TMSL was 13.1; that for TMFV was 0.532. The value for NMSL was at most 0.25; that for TMEC was 11.9. DMEI: the enrichment ratio was at most 0.25.

Turning to KMSL, the enrichment ratio was at most 0.25.

For the variant TMEI, the enrichment ratio turned out to be 17.7. As to IVWG, the enrichment ratio is at most 0.25. Regarding GKHD, the enrichment ratio was at most 0.25. The value for RMMR was at most 0.25; that for VNCL was 4.33. RQDI: the enrichment ratio is at most 0.25.

On to MCGY, for which the enrichment ratio is at most 0.25.

As to TMGL, the enrichment ratio was determined as 7.75. Take TMHL: the enrichment ratio was found to be 11.6.

In the case of TMWL, the enrichment ratio is at most 0.25. The value for TMEL was 15.3; that for MMHL was 1.34; that for DMHL was at most 0.25. HEGR: the enrichment ratio is at most 0.25. For IMAF, the enrichment ratio is at most 0.25.

For LWKN, the enrichment ratio is at most 0.25. For VRPW, the enrichment ratio is at most 0.25. The same measure for HNFA: at most 0.25; for TPCH: at most 0.25. The same measure for VYYN: at most 0.25; for VLGI: at most 0.25; for SLCN: 11.5.

STCN: the enrichment ratio is 8.56.

For GLCI, the enrichment ratio amounted to 9.01.

As to GLCN, the enrichment ratio worked out at 12.8.

As for THCN, the enrichment ratio is 4.64.

In the case of CLCN, the enrichment ratio worked out at 23.2.

On to GLLN, for which the enrichment ratio was at most 0.25. For CLLN, the enrichment ratio was at most 0.25. The value for SHLN was 2.15.

With SHCN, the enrichment ratio came out at 13.2. For the variant ELCN, the enrichment ratio is at most 0.25. As for WLCN, the enrichment ratio is at most 0.25. The same measure for VNQW: at most 0.25; for HNQK: at most 0.25. The same measure for YVDP: at most 0.25; for RGYW: at most 0.25; for TCKY: at most 0.25. The same measure for NSCN: at most 0.25; for KYCN: at most 0.25. Regarding SVLN, the enrichment ratio is 7.1.

As to SSLN, the enrichment ratio was 6.84. Turning to SSCN, the enrichment ratio is 16.9.

Turning to SVCN, the enrichment ratio turned out to be 19.4. Turning to SVNL, the enrichment ratio was at most 0.25. The value for KSCN was at most 0.25; that for SICN was 20.7; that for SILN was 8.2. The value for TSCN was 26.6; that for FSCN was at most 0.25.
